Records with an inconclusive call do not appear. Calls of active or inactive are those of the source. Calls follow the shape of the dose curve; as a rule, active = well fitted activation curve with a large enough effect in the signal ratio in the repeat runs (not every such curve was filed as active); inconclusive = weak or mixed curves, or effect the other way; inactive = no such curve, though single readings can be large or run the other way; the % refers to the signal ratio.
Biological target: Peroxisome proliferator-activated receptor gamma (Homo sapiens) (UniProt P37231)
Experiment: qHTS assay to identify small molecule agonists of the peroxisome proliferator-activated receptor gamma (PPARg) signaling pathway (AID 743094)
Details: HEK293H PPARg-UAS-bla, beta-lactamase FRET ratio, 17 h; series mostly up to 57 µM; activation: at the top concentration
Excerpt: U.S. Tox21 Program National Center for Advancing Translational Sciences [NCATS] NIH Chemical Genomics Center [NCGC] U.S. Environmental Protection Agency [EPA] National Institutes of Environmental Health Sciences [NIEHS] National Toxicology Program [NTP] U.S. Food and Drug Administration [FDA] Tox21 Assay Overview: The peroxisome proliferator-activated receptors (PPARs) are lipid-activated transcription factors of the nuclear receptor superfamily with three distinct subtypes namely PPAR alpha, PPAR delta (also called PPAR beta) and PPAR gamma (PPARg). All these subtypes heterodimerize with Retinoid X receptor (RXR) and these heterodimers regulate transcription of various genes. PPAR-gamma receptor (glitazone receptor) is involved in the regulation of glucose and lipid metabolism. To identify the compounds that activate PPAR-gamma signaling, GeneBLAzer PPAR gamma UAS-bla HEK293H cell line (Invitrogen, Carlsbad, CA, USA) containing a beta-lactamase reporter gene under control of the control of an upstream activator sequence (UAS) stably integrated into HEK293H cells was used to screen Tox21 compound library.
Tox21 Assay Protocol Summary: PPARg-bla cells were dispensed at 3000 cells/6uL/well in 1536-well black wall/clear bottom plates using a Multidrop Combi (Thermo Fisher Scientific, Waltham, MA) dispenser. After the assay plates were incubated at 37C and 5% CO2 for 5 h, 23 nL of compounds dissolved in DMSO, positive controls or DMSO only was transferred to the assay plate by a Pintool station (Kalypsys, San Diego, CA). The assay plates were incubated at 37C for 17 h. After 1 uL of LiveBLAzerTM B/G FRET substrate was added using a Bioraptr Flying Reagent Dispenser (FRD) workstation (Beckman Coulter, Indianapolis, IN, USA), the plates were incubated at room temperature for 1 h, and fluorescence intensity was measured by an Envision plate reader (PerkinElmer, Shelton, CT).
% is scaled to controls: 0 for no effect and ±100 for the full control effect.

Chain of Peroxisome proliferator-activated receptor gamma (Homo sapiens) (P37231 whole entry, looked up): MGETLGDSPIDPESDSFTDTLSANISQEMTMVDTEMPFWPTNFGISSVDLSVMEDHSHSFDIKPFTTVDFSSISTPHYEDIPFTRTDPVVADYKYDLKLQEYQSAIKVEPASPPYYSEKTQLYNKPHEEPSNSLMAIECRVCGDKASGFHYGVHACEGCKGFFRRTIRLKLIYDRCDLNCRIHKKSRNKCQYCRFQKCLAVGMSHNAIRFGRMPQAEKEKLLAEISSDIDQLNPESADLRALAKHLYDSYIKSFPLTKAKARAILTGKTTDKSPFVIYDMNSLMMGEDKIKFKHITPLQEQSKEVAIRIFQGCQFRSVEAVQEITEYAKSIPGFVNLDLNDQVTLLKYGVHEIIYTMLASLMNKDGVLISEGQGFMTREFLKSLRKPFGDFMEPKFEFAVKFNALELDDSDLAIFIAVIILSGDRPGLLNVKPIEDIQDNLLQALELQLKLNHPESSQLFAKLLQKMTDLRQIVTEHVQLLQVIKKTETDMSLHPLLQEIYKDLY

| SMILES | activation |
| --- | --- |
| CCS(=O)(=O)C(C)(C)S(=O)(=O)CC | 1.18% (inactive) |
| CCCSP(=O)(OCC)Oc1ccc(Br)cc1Cl (stereo not given) | 0.594% (inactive) |
| C[C@]1(O)CC[C@H]2[C@@H]3CCC4=CC(=O)CC[C@]4(C)[C@@]3(F)[C@@H](O)C[C@@]21C | -0.895% (inactive) |
| Fc1ccc(C2(Cn3cncn3)OC2c2ccccc2Cl)cc1 (stereo not given) | -9.5% (inactive) |
| CC(N)=S | 6.08% (inactive) |
| CCOC(=O)N(C)C(=O)CSP(=S)(OCC)OCC | -0.96% (inactive) |
| ClCCOCOCCCl | 5.26% [at 78.9 µM] (inactive) |
| O=C(Cc1ccccc1)OCc1ccccc1 | 3.52% [at 78.9 µM] (inactive) |
| N#CCNCC#N | -6.6% (inactive) |
| Cc1ccccc1CO[C@@H]1C[C@@]2(C(C)C)CC[C@]1(C)O2 | 2.62% (inactive) |
| C[N+](=O)[O-] | -3.67% (inactive) |
| CCSC(=O)N(CC)C1CCCCC1 | -0.0076% (inactive) |
| ClC(Cl)(Cl)C(Cl)(Cl)Cl | 4.69% [at 78.9 µM] (inactive) |
| COc1cc(OC)nc(Sc2cccc(Cl)c2C(=O)O)n1 | -2.12% (inactive) |
| N#CC(O)c1ccccc1 (stereo not given) | -5.51% (inactive) |
| CCCCOC(=O)[C@@H](C)Oc1ccc(Oc2ccc(C#N)cc2F)cc1 | 5.98% (inactive) |
| CC(C=O)Cc1ccc2c(c1)OCO2 (stereo not given) | -2.7% (inactive) |
| C=C(C)CN(CC)c1c([N+](=O)[O-])cc(C(F)(F)F)cc1[N+](=O)[O-] | -0.0077% (inactive) |
| CC1(C)CON(Cc2ccccc2Cl)C1=O | -3.46% (inactive) |
| CCOP(=S)(OCC)SCSP(=S)(OCC)OCC | -4.52% (inactive) |

| SMILES | activation |
| --- | --- |
| NC(=O)c1cc([N+](=O)[O-])cc([N+](=O)[O-])c1 | -1.61% (inactive) |
| COP(=S)(OC)Oc1ccc(S(N)(=O)=O)cc1 | -1.98% (inactive) |
| CC1(C(=O)Nc2ccc(O)c(Cl)c2Cl)CCCCC1 | -4.83% (inactive) |
| CCCCOP(=O)(O)OCCCC | -0.064% (inactive) |
| c1cc[c]([Hg][c]2ccccc2)cc1 | 5.91% (inactive) |
| CC(C)[N+](=O)[O-] | 0.859% (inactive) |
| CCC(=O)c1ccccc1 | 1.17% (inactive) |
| Cc1cc(C)nc(Nc2ccccc2)n1 | -4.43% (inactive) |
| CC(=O)Nc1cc([As](=O)(O)O)ccc1O | 1.81% (inactive) |
| CC(C)CC#N | -0.23% [at 78.9 µM] (inactive) |
| Nc1ccccc1Cl | -1.92% (inactive) |
| C1CCC(C2CCCCC2)CC1 | 7.64% (inactive) |
| O=C(N[C@H]1CN2CCC1CC2)c1cc2ccoc2cn1 | 3.01% (inactive) |
| CCCCOC(=O)c1ccccc1N | 4.37% [at 78.9 µM] (inactive) |
| CCN(Cc1ccc(Cl)nc1)/C(=C/[N+](=O)[O-])NC | -4.64% (inactive) |
| OC(c1ccc(F)cc1)(c1cncnc1)c1ccccc1Cl (stereo not given) | -5.31% (inactive) |
| Oc1c(Cl)cccc1Cl | 0.945% (inactive) |
| O=CNC(N1CCN(C(NC=O)C(Cl)(Cl)Cl)CC1)C(Cl)(Cl)Cl (stereo not given) | -8.7% (inactive) |
| O=C1OC(=O)C2C1C1(Cl)C(Cl)=C(Cl)C2(Cl)C1(Cl)Cl (stereo not given) | 0.677% [at 78.9 µM] (inactive) |
| O=[N+]([O-])c1cccc(O)c1 | -2.56% [at 78.9 µM] (inactive) |

Reference: PubChem BioAssay (Tox21)
